{"source": "paper PMC8384837", "about": "“Expanding the binding specificity for RNA recognition by a PUF domain”", "assay_in_all_cases": "yeast three-hybrid, YBZ-1, SC-Leu-His + 0.5 mM 3-AT, 4 days", "conditions_in_all_cases": "tags: N-Gal4 AD-HA kept; label: inside an RPR1-promoter hybrid RNA with tandem MS2 sites; ssRNA", "key": {"PUM1 PUF domain R3-FRV": {"target": "PUM1 PUF domain R3-FRV (Homo sapiens, UniProt Q14671 828-1176, C935F;Q939V)", "procedure,_shortened": "(§1)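 The interaction score is the log change in variant frequency from input to selection. Scores were computed in log2 with a pseudocount of 1 for absent variants, using Illumina sequencing of PCR-amplified repeat regions. The input came from four days on SC-Leu and the selection from four days on SC-Leu-His + 0.5 mM 3-AT. The cells were strain YBZ-1 (LexA–MS2 coat fusion, HIS3 reporter) co-expressing Pumilio-1 PUF domain libraries and matching RNA elements from a centromeric plasmid.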"}, "PUM1 PUF domain R5-RCM": {"target": "PUM1 PUF domain R5-RCM (Homo sapiens, UniProt Q14671 828-1176, C1007R;R1008C;Q1011M)", "procedure,_shortened": "as §1"}, "PUM1 PUF domain R8-PWA": {"target": "PUM1 PUF domain R8-PWA (Homo sapiens, UniProt Q14671 828-1176, N1122P;Y1123W;Q1126A)", "procedure,_shortened": "as §1"}, "PUM1 PUF domain R5-TTR": {"target": "PUM1 PUF domain R5-TTR (Homo sapiens, UniProt Q14671 828-1176, C1007T;R1008T;Q1011R)", "procedure,_shortened": "as §1"}, "PUM1 PUF domain R6-LFS": {"target": "T1, PUM1 PUF domain R6-LFS (Homo sapiens, UniProt Q14671 828-1176, N1043L;Y1044F;Q1047S)", "T1 sequence": "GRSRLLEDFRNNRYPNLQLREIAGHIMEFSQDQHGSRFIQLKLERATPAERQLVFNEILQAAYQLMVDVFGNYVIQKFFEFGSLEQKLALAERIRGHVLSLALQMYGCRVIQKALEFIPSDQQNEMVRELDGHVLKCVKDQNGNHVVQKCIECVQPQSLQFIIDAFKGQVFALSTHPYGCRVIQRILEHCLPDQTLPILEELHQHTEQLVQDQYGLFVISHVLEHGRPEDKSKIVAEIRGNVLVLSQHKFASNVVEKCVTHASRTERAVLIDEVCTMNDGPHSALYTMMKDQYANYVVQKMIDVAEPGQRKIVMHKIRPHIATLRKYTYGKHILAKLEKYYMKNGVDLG", "procedure,_shortened": "as §1"}, "PUM1 PUF domain R4-PFA": {"target": "PUM1 PUF domain R4-PFA (Homo sapiens, UniProt Q14671 828-1176, N971P;H972F;Q975A)", "procedure,_shortened": "as §1"}, "PUM1 PUF domain R3-ARH": {"target": "PUM1 PUF domain R3-ARH (Homo sapiens, UniProt Q14671 828-1176, C935A;Q939H)", "procedure,_shortened": "as §1"}}, "data": [{"sequence": "GGCUAGAACUAGUGGAUCCCCCGGCGCCCGGCGGCUCGAGCCCGGGUAAGUGUAAGUAGUCUGCAUGCCGCCGGGCGCCAUGCCUGCAGGUCGACUCUAGAAAACAUG", "values": [{"measurement": "binding signal", "setting": "PUM1 PUF domain R3-FRV", "value": "4.5 log2 enrichment (interaction score)"}]}, {"sequence": "GGCUAGAACUAGUGGAUCCCCCGGCGCCCGGCGGCUCGAGCCCGGGUAAGUGUGAAUAGUCUGCAUGCCGCCGGGCGCCAUGCCUGCAGGUCGACUCUAGAAAACAUG", "values": [{"measurement": "binding signal", "setting": "PUM1 PUF domain R5-RCM", "value": "1.67 log2 enrichment (interaction score)"}]}, {"sequence": "GGCUAGAACUAGUGGAUCCCCCGGCGCCCGGCGGCUCGAGCCCGGGUAAGCGUAAAUAGUCUGCAUGCCGCCGGGCGCCAUGCCUGCAGGUCGACUCUAGAAAACAUG", "values": [{"measurement": "binding signal", "setting": "PUM1 PUF domain R8-PWA", "value": "2.7 log2 enrichment (interaction score)"}]}, {"sequence": "GGCUAGAACUAGUGGAUCCCCCGGCGCCCGGCGGCUCGAGCCCGGGUAAGUGUAAAUAGUCUGCAUGCCGCCGGGCGCCAUGCCUGCAGGUCGACUCUAGAAAACAUG", "values": [{"measurement": "binding signal", "setting": "PUM1 PUF domain R5-TTR", "value": "0.63 log2 enrichment (interaction score)"}, {"measurement": "binding signal", "setting": "PUM1 PUF domain R8-PWA", "value": "2.2 log2 enrichment (interaction score)"}, {"measurement": "binding signal", "setting": "PUM1 PUF domain R6-LFS", "value": "1.98 log2 enrichment (interaction score)"}, {"measurement": "binding signal", "setting": "PUM1 PUF domain R4-PFA", "value": "4.95 log2 enrichment (interaction score)"}, {"measurement": "binding signal", "setting": "PUM1 PUF domain R3-ARH", "value": "3.26 log2 enrichment (interaction score)"}, {"measurement": "binding signal", "setting": "PUM1 PUF domain R5-RCM", "value": "0.77 log2 enrichment (interaction score)"}]}]}
